# Laboratory results: publication PMC11062922 (Nature Chemical Biology, 2023)
# Like-named read-outs stand apart in the source and are kept apart here.
# Columns and labels:
# AAK1 = test system: AAK1; design: species or system human, MV4-11 + K-562 + COLO205 + SK-N-BE2 + OVCAR-8; conditions: read-out: apparent Kd, n = 1
# BMP2K = test system: BMP2K; design: species or system human, MV4-11 + K-562 + COLO205 + SK-N-BE2 + OVCAR-8; conditions: read-out: apparent Kd, n = 1
# CLK4 = test system: CLK4; design: species or system human, MV4-11 + K-562 + COLO205 + SK-N-BE2 + OVCAR-8; conditions: read-out: apparent Kd, n = 1
# PKN1 = test system: PKN1; design: species or system human, MV4-11 + K-562 + COLO205 + SK-N-BE2 + OVCAR-8; conditions: read-out: apparent Kd, n = 1
# Q6ZSR9 = Q6ZSR9 (human, UniProt Q6ZSR9); design: species or system MV4-11 + K-562 + COLO205 + SK-N-BE2 + OVCAR-8; conditions: read-out: apparent Kd, n = 1
# CLK1 = test system: CLK1; design: species or system human, MV4-11 + K-562 + COLO205 + SK-N-BE2 + OVCAR-8; conditions: read-out: apparent Kd, n = 1
# MELK = test system: MELK; design: species or system human, MV4-11 + K-562 + COLO205 + SK-N-BE2 + OVCAR-8; conditions: read-out: apparent Kd, n = 1
# RET = test system: RET; design: species or system human, MV4-11 + K-562 + COLO205 + SK-N-BE2 + OVCAR-8; conditions: read-out: apparent Kd, n = 1
# CSNK2A1;CSNK2A3 = test system: CSNK2A1;CSNK2A3; design: species or system human, MV4-11 + K-562 + COLO205 + SK-N-BE2 + OVCAR-8; conditions: read-out: apparent Kd; compound concentrations: 100 nM and 1000 nM (sheet 'Samples'), CATDS: 2.9027112719044901E-2; n = 1
# CSNK2A2 = test system: CSNK2A2; design: species or system human, MV4-11 + K-562 + COLO205 + SK-N-BE2 + OVCAR-8; conditions: read-out: apparent Kd; compound concentrations: 100 nM and 1000 nM (sheet 'Samples'), CATDS: 2.7289326995804501E-2; n = 1
# GAK = test system: GAK; design: species or system human, MV4-11 + K-562 + COLO205 + SK-N-BE2 + OVCAR-8; conditions: read-out: apparent Kd; compound concentrations: 100 nM and 1000 nM (sheet 'Samples'), CATDS: 2.8408815024035201E-2; n = 1
# FLT3 = test system: FLT3; design: species or system human, MV4-11 + K-562 + COLO205 + SK-N-BE2 + OVCAR-8; conditions: read-out: apparent Kd; compound concentrations: 100 nM and 1000 nM (sheet 'Samples'), CATDS: 0.17522141736576; n = 1
# FLT4 = test system: FLT4; design: species or system human, MV4-11 + K-562 + COLO205 + SK-N-BE2 + OVCAR-8; conditions: read-out: apparent Kd; compound concentrations: 100 nM and 1000 nM (sheet 'Samples'), CATDS: 0.17294643484613401; n = 1
# GSK3A = test system: GSK3A; design: species or system human, MV4-11 + K-562 + COLO205 + SK-N-BE2 + OVCAR-8; conditions: read-out: apparent Kd; compound concentrations:100 nM and 1000 nM (sheet 'Samples'); n = 1
# PKN3 = test system: PKN3; design: species or system human, MV4-11 + K-562 + COLO205 + SK-N-BE2 + OVCAR-8; conditions: read-out: apparent Kd; compound concentrations:100 nM and 1000 nM (sheet 'Samples'); n = 1
# PAK4 = test system: PAK4; design: species or system human, MV4-11 + K-562 + COLO205 + SK-N-BE2 + OVCAR-8; conditions: read-out: apparent Kd; compound concentrations: 100 nM and 1000 nM (sheet 'Samples'), CATDS: 0.130749402221499; n = 1
# [1] = compound concentrations:100 nM and 1000 nM (sheet 'Samples')
# Sequence of Q6ZSR9 (Q6ZSR9 whole entry, looked up): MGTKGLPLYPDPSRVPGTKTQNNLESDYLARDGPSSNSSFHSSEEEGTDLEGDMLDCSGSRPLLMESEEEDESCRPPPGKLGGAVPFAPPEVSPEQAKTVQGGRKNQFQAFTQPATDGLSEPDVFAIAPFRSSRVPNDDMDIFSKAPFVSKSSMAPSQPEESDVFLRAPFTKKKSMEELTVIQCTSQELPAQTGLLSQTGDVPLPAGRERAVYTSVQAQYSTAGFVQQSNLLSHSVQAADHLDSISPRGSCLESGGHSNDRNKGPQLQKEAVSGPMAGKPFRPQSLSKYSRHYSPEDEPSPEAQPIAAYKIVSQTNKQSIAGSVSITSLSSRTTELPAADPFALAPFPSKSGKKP
smiles,measurement,setting,value
Cl.Cl.NC(CNC(=O)c1cc(Br)c(-c2ccnc3[nH]ccc23)s1)c1ccccc1.NC(CNC(=O)c1cc(Br)c(-c2ccnc3[nH]ccc23)s1)c1ccccc1 (centres unmarked) [GSK1322949A],potency estimated from few doses,"AAK1; compound concentrations: 100 nM and 1000 nM (sheet 'Samples'), CATDS: 3.1655313708127797E-2",1070 nM
same,potency estimated from few doses,"BMP2K; compound concentrations: 100 nM and 1000 nM (sheet 'Samples'), CATDS: 4.4675050363511E-2",552 nM
same,potency estimated from few doses,"CLK4; compound concentrations: 100 nM and 1000 nM (sheet 'Samples'), CATDS: 3.1125873030522201E-2",1120 nM
same,potency estimated from few doses,"PKN1; compound concentrations: 100 nM and 1000 nM (sheet 'Samples'), CATDS: 2.3359167172179899E-2",2380 nM
same,potency estimated from few doses,"Q6ZSR9; compound concentrations: 100 nM and 1000 nM (sheet 'Samples'), CATDS: 3.14131871336574E-2",1090 nM
CS(=O)(=O)Nc1cccc(-c2ccc3c(NC(=O)C4CC4)n[nH]c3c2)c1 [SB-742864],potency estimated from few doses,"AAK1; compound concentrations: 100 nM and 1000 nM (sheet 'Samples'), CATDS: 0.116591298752119",1410 nM
same,potency estimated from few doses,"BMP2K; compound concentrations: 100 nM and 1000 nM (sheet 'Samples'), CATDS: 0.11349645370011199",1510 nM
same,potency estimated from few doses,"Q6ZSR9; compound concentrations: 100 nM and 1000 nM (sheet 'Samples'), CATDS: 0.100041705724795",2110 nM
CNc1cc(-c2ccc3c(N)n[nH]c3c2)nc(N)n1 [GSK2224810A],potency estimated from few doses,AAK1; [1],781 nM
same,potency estimated from few doses,BMP2K; [1],1040 nM
same,potency estimated from few doses,CLK1; [1],314 nM
same,potency estimated from few doses,CLK4; [1],154 nM
same,potency estimated from few doses,MELK; [1],898 nM
same,potency estimated from few doses,Q6ZSR9; [1],687 nM
same,potency estimated from few doses,RET; [1],1070 nM
c1ccc(-c2n[nH]cc2Nc2ccnc3ccccc23)nc1 [GW694077X],potency estimated from few doses,"AAK1; compound concentrations: 100 nM and 1000 nM (sheet 'Samples'), CATDS: 0.15981280907647699",22.9 nM
same,potency estimated from few doses,"BMP2K; compound concentrations: 100 nM and 1000 nM (sheet 'Samples'), CATDS: 0.12898106830803699",31.6 nM
same,potency estimated from few doses,"CLK1; compound concentrations: 100 nM and 1000 nM (sheet 'Samples'), CATDS: 6.3259021647505201E-2",116 nM
same,potency estimated from few doses,"CLK4; compound concentrations: 100 nM and 1000 nM (sheet 'Samples'), CATDS: 2.8276062957920199E-2",948 nM
same,potency estimated from few doses,CSNK2A1;CSNK2A3,870 nM
same,potency estimated from few doses,CSNK2A2,1070 nM
same,potency estimated from few doses,GAK,933 nM
same,potency estimated from few doses,"MELK; compound concentrations: 100 nM and 1000 nM (sheet 'Samples'), CATDS: 2.6674495002574999E-2",1150 nM
same,potency estimated from few doses,"Q6ZSR9; compound concentrations: 100 nM and 1000 nM (sheet 'Samples'), CATDS: 0.16373298432482",22.1 nM
CN(c1ccc(NC(=O)NCCN2CCOCC2)cc1)c1ccnc(Nc2ccc(CS(C)(=O)=O)cc2)n1.Cl [GW830365A],potency estimated from few doses,"AAK1; compound concentrations: 100 nM and 1000 nM (sheet 'Samples'), CATDS: 5.9294254337115E-2",785 nM
same,potency estimated from few doses,"BMP2K; compound concentrations: 100 nM and 1000 nM (sheet 'Samples'), CATDS: 5.1935568412460401E-2",1150 nM
same,potency estimated from few doses,FLT3,107 nM
same,potency estimated from few doses,FLT4,109 nM
same,potency estimated from few doses,"Q6ZSR9; compound concentrations: 100 nM and 1000 nM (sheet 'Samples'), CATDS: 5.6296915490776901E-2",904 nM
same,potency estimated from few doses,"RET; compound concentrations: 100 nM and 1000 nM (sheet 'Samples'), CATDS: 9.0906950139660506E-2",308 nM
CCn1c(-c2nonc2N)nc2cncc(C(=O)N3CC[C@H](N)C3)c21.Cl [SB-772077-B],potency estimated from few doses,AAK1; [1],1700 nM
same,potency estimated from few doses,GSK3A,1100 nM
same,potency estimated from few doses,PKN1; [1],484 nM
same,potency estimated from few doses,PKN3,1710 nM
same,potency estimated from few doses,Q6ZSR9; [1],1880 nM
COc1cccc(C2=C(c3c(C)n(C)c4ccccc34)C(=O)NC2=O)c1 [RO3300167-000],potency estimated from few doses,"AAK1; compound concentrations: 100 nM and 1000 nM (sheet 'Samples'), CATDS: 7.9667560611670199E-2",1520 nM
same,potency estimated from few doses,PAK4,582 nM
same,potency estimated from few doses,"Q6ZSR9; compound concentrations: 100 nM and 1000 nM (sheet 'Samples'), CATDS: 7.9945675311768105E-2",1510 nM
Cl.Cl.NC[C@H](CC1CCCCC1)NC(=O)c1ccc(-c2ccnc3[nH]ccc23)s1.NC[C@H](CC1CCCCC1)NC(=O)c1ccc(-c2ccnc3[nH]ccc23)s1 [GSK1581428A],potency estimated from few doses,AAK1; [1],54.5 nM
same,potency estimated from few doses,PKN1; [1],538 nM
same,potency estimated from few doses,Q6ZSR9; [1],62.7 nM
